CHT PAM: CHT positive allosteric modulators, primary screen, cell-based, membrane potential dye, choline EC20; High affinity choline transporter 1 (Homo sapiens), Q9GZV3; CHT-expressing cells; hits give high values; LV-AA mutant CHT in HEK293 cells; B-score at 10 µM; hit rate 0.49% among 310,000;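 active = initial fluorescence not abnormally high and integrated response B-score, plate-corrected, over 3 SD above library mean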
CHT block: inhibitors of human choline transporter CHT; High affinity choline transporter 1 (Homo sapiens), Q9GZV3; hit rate 0.86% among 310,000; AID 488975, 2010; B-score at 10 µM; CHT-expressing cells, membrane potential dye, choline response; hits give low values;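 active = B-score over 3 SD under the library average, and starting fluorescence ratio not unusually high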;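 note: choline stimulus applied at its EC90 after an EC20 pre-addition; B-score computed on integrated fluorescence ratio after choline addition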
ANO1 block: TMEM16A chloride channel inhibitors, primary screen, cell-based, HTS. HEK293 TMEM16A/YFP iodide influx fluorescence, ionomycin. hit rate 1.2% among 310,000. normalized B-score (activity score, 25-100; higher = stronger inhibition) at 10 µM;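 active = ratio plate-corrected score three or more library SD toward inhibition, starting fluorescence score within five deviations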;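 note: score derived from kinetic fluorescence span divided by baseline fluorescence per well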
Target sequence (Q8BHY3 whole entry, looked up): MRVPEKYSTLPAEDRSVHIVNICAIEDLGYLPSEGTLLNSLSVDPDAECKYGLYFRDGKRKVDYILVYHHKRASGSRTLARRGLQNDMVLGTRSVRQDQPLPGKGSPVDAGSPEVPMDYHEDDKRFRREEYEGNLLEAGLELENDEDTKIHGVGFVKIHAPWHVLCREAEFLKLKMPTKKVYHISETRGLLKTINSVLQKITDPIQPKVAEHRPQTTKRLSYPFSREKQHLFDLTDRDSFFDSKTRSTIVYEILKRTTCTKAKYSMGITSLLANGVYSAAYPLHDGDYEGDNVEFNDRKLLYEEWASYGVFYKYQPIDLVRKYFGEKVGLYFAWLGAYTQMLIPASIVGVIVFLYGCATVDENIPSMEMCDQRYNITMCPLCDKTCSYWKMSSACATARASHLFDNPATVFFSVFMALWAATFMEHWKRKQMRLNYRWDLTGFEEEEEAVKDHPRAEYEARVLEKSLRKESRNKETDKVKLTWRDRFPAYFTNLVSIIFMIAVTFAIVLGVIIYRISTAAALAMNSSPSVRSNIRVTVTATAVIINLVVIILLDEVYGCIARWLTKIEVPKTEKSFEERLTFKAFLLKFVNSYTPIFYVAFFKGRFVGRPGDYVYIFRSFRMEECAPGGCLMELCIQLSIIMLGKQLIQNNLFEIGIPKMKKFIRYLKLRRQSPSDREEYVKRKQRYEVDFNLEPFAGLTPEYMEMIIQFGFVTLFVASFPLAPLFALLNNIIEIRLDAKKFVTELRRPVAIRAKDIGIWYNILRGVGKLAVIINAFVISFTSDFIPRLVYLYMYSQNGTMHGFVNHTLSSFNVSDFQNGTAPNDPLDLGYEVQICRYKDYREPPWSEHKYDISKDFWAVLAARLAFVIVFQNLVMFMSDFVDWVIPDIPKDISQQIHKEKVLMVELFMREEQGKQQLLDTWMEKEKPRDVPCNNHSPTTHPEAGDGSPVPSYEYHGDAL
ANO1 activ: TMEM16A chloride channel activators or potentiators, primary screen, cell-based, HTS; Anoctamin-1 (Mus musculus), Q8BHY3; HEK293 TMEM16A/YFP-H148Q/I152L, iodide quench fluorescence; hits give low values; B-score at 10 µM; hit rate 0.3% among 340,000; AID 623877, 2012;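 active = fluorescence-ratio B-score plate-corrected deviation score at least 3 library SD below zero, with starting fluorescence score within 5 deviations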;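 note: channel opened by trigger with iodide after compound preincubation; score built on the fluorescence ratio of max minus min over baseline; more negative score means more quench and so TMEM16A activation or potentiation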
TMEM16A reconf: TMEM16A chloride channel inhibitors, confirmation, cell-based, re-confirmation | AID 652189, 2013 | HEK293 TMEM16A/YFP-H148Q, iodide quench fluorescence; ionomycin added to raise cell calcium | hit rate 39% among 2,300 | shares compounds with ANO1 block | inhibition, % at 10 µM;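 active = mean duplicate percent inhibition, scaled so buffer wells are 0 and the reference blocker 100, over three buffer SD above buffer mean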
HEK293 Ca mobil: calcium mobilization in TMEM16A/YFP HEK293 cells, confirmation, counter-screen for TMEM16A inhibitor project | shares compounds with ANO1 block | Fluo4 calcium mobilization | calcium response (% of ionomycin), % at 10 µM | hit rate 2% among 2,300;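 active = duplicate-averaged calcium signal over 20% of the ionomycin maximum, relative to buffer baseline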;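 note: each well's signal is peak minus trough fluorescence divided by its pre-addition baseline; 0% = buffer wells and 100% = ionomycin wells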
Parental YFP cnt: iodide YFP quench changes in parental YFP-HEK293, counter-screen for TMEM16A inhibitor project, cell-based. shares compounds with ANO1 block. ionomycin. YFP ratio F(max-min)/F0 at 10 µM. 2,300 tested, under 10 active. AID 652233, 2013;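 active = yellow fluorescent protein signal ratio exceeding the buffer control mean by over 5 SD of those controls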;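 note: ratio is mean of duplicate wells from kinetic YFP trace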
ClC-1 rat inh: ClC-1 chloride channel inhibition, selectivity assay for TMEM16A inhibitor project, cell-based, voltage-dependent ClC-1; shares compounds with ANO1 block; CHO ClC-1-YFP, iodide influx fluorescence quench; iodide control reads 0, buffer control 100; ratio percent, % at 10 µM; 2,300 tested, under 10 active; AID 652236, 2013;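 active = duplicate-mean ratio percent above the mean of iodide-only control wells, which defines zero, plus 5 of their SD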;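 note: higher percent means stronger block of ClC-1 iodide influx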
An asterisk follows results filed as active; i = inactive; . = no result shown. Sampled rows, rich in hits. Any-hit rate of the full collection: about 2.4%.

SMILES | CHT PAM | CHT block | ANO1 block | ANO1 activ | TMEM16A reconf | HEK293 Ca mobil | Parental YFP cnt | ClC-1 rat inh
O=C(CSc1ccc(F)cc1)N1CCC(c2nc3ccccc3s2)CC1 | i | i | 100* | i | 29%* | i | -1.2 | -6
CCN(CC)C(=O)Cn1nc(C)c2ccccc2c1=O | i | i | i | i | . | . | . | .
Cc1ccc(Cn2ncc3c(N4CCN(Cc5ccc(Cl)cc5)CC4)ncnc32)cc1 | i | i | 25* | i | 18%* | i | -1.1 | -8
Clc1cc(Sc2ccc(Br)cc2)nnc1-c1ccccc1 | i | i | i | i | . | . | . | .
Cc1ccc(CNC(=O)c2ccc3c(=O)[nH]c4c(C(=O)NCC5CCCO5)sc(=S)n4c3c2)cc1 (stereo unspecified) | i | i | i | i | . | . | . | .
CC1CC(C)CN(c2ncnc3c2cnn3Cc2ccc(Cl)cc2)C1 (stereo unspecified) | i | i | 25* | i | i | i | -1 | -2
O=C(N/C=C/c1ccccc1)c1ccccc1 | i | i | i | i | . | . | . | .
Cc1ccc(-n2c(SCC(N)=O)nc3c(c2=O)C2(CCCC2)Cc2ccccc2-3)cc1 | i | i | 25* | i | 39%* | i | -1.3 | -4
Cc1cccc(OCCC(=O)NNC(=O)c2ccoc2C)c1 | . | . | . | i | . | . | . | .
COC(=O)C1CCCCN1C(=O)c1cc(COc2cccc3cccnc23)on1 (stereo unspecified) | i | i | i | i | . | . | . | .
CCN(C(=O)Cc1c(C(=O)O)[nH]c2ccccc12)c1cc(OC)ccc1OC | i | i | 100* | i | i | i | -1.1 | -4
CCCCOCCCNc1ncnc2c1[nH]c1ccccc12 | i | i | 100* | i | 56%* | i | -0.8 | -29
O=[N+]([O-])c1cccnc1S(=O)(=O)c1ccccc1 | i | i | i | i | . | . | . | .
Clc1ccc(Nc2ccccc2)nn1 | i | i | i | i | . | . | . | .
CNC[C@@H](CC1CCCCC1)NC[C@H](CC(C)C)NCCc1cccc(C(F)(F)F)c1 | i | i | 25* | i | i | i | -1.1 | -1
CC1=NN(c2ccccc2)C(=O)/C1=C/N(C)C | i | i | i | i | . | . | . | .
COc1ccccc1N(CC(=O)NC1CCCCC1)C(=O)CCC(=O)Nc1nccs1 | i | i | i | i | . | . | . | .
OC(COC(c1ccccc1)c1ccccc1)CN1CCN(c2cccc(Cl)c2)CC1 (stereo unspecified) | i | i | 25* | i | i | i | -0.9 | -10
COCCNC(=S)N/N=C/c1c2ccccc2cc2ccccc12 | i | i | i | i | 30%* | i | -0.6 | 5
CCCOC(=O)c1ccc(NC(=O)CSC2=Nc3ccccc3C3CC=NN23)cc1 (stereo unspecified) | i | i | 100* | i | i | i | -1 | -8
CCOC(=O)CN1C2=NCCN2c2ccccc21 | i | i | i | i | . | . | . | .
S=c1[nH]c2cc(-c3ccccc3)ccc2o1 | i | i | 25* | i | i | i | -1 | -10
NS(=O)(=O)c1ccc(NC(=O)CN2CCN(S(=O)(=O)c3cccs3)CC2)cc1 | . | . | . | i | . | . | . | .
Cc1ccc(C(=O)N(C)c2nnc(-c3ccncc3)s2)cc1 | i | i | i | i | . | . | . | .
CCOc1ccc(CNC(=O)Cn2ccc3cc(S(=O)(=O)N4CCCC4)ccc32)cc1 | i | i | i | i | . | . | . | .
SMILES | CHT PAM | CHT block | ANO1 block | ANO1 activ | TMEM16A reconf | HEK293 Ca mobil | Parental YFP cnt | ClC-1 rat inh
O=C(NCCC1=CCCCC1)c1ccc(Cl)c(S(=O)(=O)Nc2ccccc2)c1 | i | i | 100* | i | i | i | -1 | -13
COc1ccc(N2CCN(CC(=O)c3c(C)n(C)c4ccc(OC)cc34)CC2)cc1 | i | i | i | i | . | . | . | .
CC(C)OCCCNc1ncnc2c1[nH]c1ccccc12 | i | i | 100* | i | 38%* | i | -1.1 | -22
Nc1nc(CN2CCN(c3ccccc3)CC2)nc(Nc2ccc(Cl)cc2)n1 | i | i | 25* | i | i | i | -1.1 | -2
Cc1cccc(NCC(=O)N/N=C/c2ccc(Br)cc2)c1 | i | i | i | i | . | . | . | .
CCOc1cc(C(=O)Nc2cnccn2)cc(OCC)c1OCC | i | i | i | i | . | . | . | .
C=CCNC(=O)c1oc2ccc(S(=O)(=O)N(CC)CC)cc2c1C | i | i | 25* | i | i | i | -1 | -6
O=C(CCC1CCCCC1=O)c1ccccc1 (stereo unspecified) | i | i | i | i | . | . | . | .
O=C1CNC(=S)N1CCc1ccc(Cl)cc1 | i | i | i | i | . | . | . | .
O=C(CCCN1C(=O)c2ccccc2C1=O)N1CCc2ccccc2C1 | i | i | 25* | i | i | i | -1.1 | -4
Clc1ccc2c(c1)nc1n2CCCC1 | i | i | i | i | . | . | . | .
O=C(CS(=O)CC(=O)N(CC(=O)NC1CCCC1)C1CCCC1)Nc1ccc(F)cc1 (stereo unspecified) | i | i | 25* | . | i | i | -1.1 | -8
CCOc1ccccc1OC(=O)c1ccco1 | i | i | i | i | . | . | . | .
CCN(CC)c1c(-c2ccccc2)c2cc(C)ccc2[nH]c1=O | i | i | 25* | i | i | i | -1.1 | -9
O=C(NCCc1ccccc1)C(c1cccs1)N(C(=O)c1csnn1)C1CC1 (stereo unspecified) | i | i | 25* | i | i | i | -1 | -11
Cc1cc(C)cc(NC(=O)c2cccc(C(=O)Nc3cc(C)cc(C)c3)n2)c1 | i | i | i | i | . | . | . | .
OCC1(Cc2ccccc2)CCN(Cc2cnc(-c3cccc4ccccc34)nc2)CC1 | i | i | i | i | . | . | . | .
COCCNC(=O)c1ccc2c(=O)n(Cc3ccco3)c(SCC(=O)NC3CCCCC3)nc2c1 | i | i | i | i | i | i | -1 | -6

Screening results from PubChem.
